# Test results as given in the OligoGym collection.
# Target: C1orf115
# Test: pooled miR-30 sensor sort-seq; sequence = guide strand
# Conditions: shRNA
# Further: reference of the scale not given here.
row,Sequence,sensor-assay potency score (higher = more potent)
1,TGACTCTAGTAACATCCTCTTC,-1.03
2,TACTTCTTCAGCTTCCTCCGGT,0.808
3,TTCTGCTGCACACCCACACTGC,-0.976
4,TTGCAGGCCGATGACCACGTAG,-1.3
5,TCTGACTCTAGTAACATCCTCT,0.697

# Target: C1orf131
# Test: as above
# Conditions: shRNA
row,Sequence,sensor-assay potency score (higher = more potent)
1,TTATGATCTTCTTCTGTTCTGT,-0.0808
2,TTGAATTTTCCAACCTGTCCAA,0.318
3,TAACCCGTGATACCAAACCGGT,-1.37
4,TTTGGATTTCCTGTCCTCCTGT,0.0328
5,TATTTTCTTGATATCAACTGGG,0.559
6,TTGTAATTCACATAACTCTTTT,-0.919
7,TTCTTTATGATCTTCTTCTGTT,-0.273
8,TTTTTCTTGAAAATATCTGTTT,-0.422
9,TTTAATGTAAACTACTAGCATT,-0.73
10,TTCTGTACCTCCAAAGTCGTAA,-0.764
11,TAAATTACTAGATTCTTGGTTC,0.886
12,TTTCTTGATATCAACTGGGCTC,-0.367

# Target: C1orf168
# Test: as above
# Conditions: shRNA
row,Sequence,sensor-assay potency score (higher = more potent)
1,TTTCACATTCTCTTGAACTGAC,0.742
2,TTTCTGATTCTTCAGCACCGTT,-1.25
3,TAGACATTGAAAGATAACCTTT,-0.653
4,TTCTCTTGAACTGACAGTGAAG,-0.905
5,TATCACTAGATTTTGTTCGGTG,0.284
6,TATTAGAAGCAAACTAACCATC,-0.751
7,TTGACATGTAAACTGAAACTGA,-0.315
8,TTCTAGGAGAGAAACTTTCTGA,-0.177
9,TAGAAGCAAACTAACCATCTGC,0.515
10,TTGATGACAATAATCTCTTTGT,-0.247
11,TTTCTTGAAGAATTGCTGCAGT,0.0759
12,TTTGTTTCCAGCTTTTTCCTGG,0.241

# Target: C1orf61
# Test: as above
# Conditions: shRNA
row,Sequence,sensor-assay potency score (higher = more potent)
1,TATAGCCATATAGATCTTGGTT,-1.16
2,TTTGGTCTCCCAACTTAGCCAT,-0.53
3,TTCTTCTTTTTGGTCTCCCAAC,-1.55
4,TTGGTCTCCCAACTTAGCCATG,-1.74
5,TTCTTTTTGGTCTCCCAACTTA,-0.917
6,TCTATCGTCCACACGGAGGAAG,-0.948
7,TATAGATCTTGGTTAGACATGG,-0.143
8,TTGAGAGGTCCTGAGTGGCAGG,-0.741
9,AACCAGATGAAGTACATTCTTC,-0.97
10,AAGATCATGGAATTTCTCCTGA,0.708
11,TCGGGGACTTGAGAGGTCCTGA,-0.479
